Source: ChEMBL document CHEMBL4513216, “Probing the Open Global Health Chemical Diversity Library for Multistage-Active Starting Points for Next-Generation Antimalarials” (ACS Infect Dis, 2020)
Hit rate of the full screen: of about 69,000 compounds, about 8,600 (12%) showed an effect of 50% or more. What follows is part of a selection rich in strong results, with near analogues and random picks from the rest.

The compounds below were run on Plasmodium berghei (assay: Screen against P. berghei liver stage (PbLuc), transformed with Luciferase, at 10uM). Settings: tested at 10 uM.
Type: functional, HepG2
`Cn1ccnc1-c1nccn1C[C@@H]1CCCN2CCCC[C@H]12` gave an INHIBITION of 12%. For `CC(C)[C@@H]1CN(C(=O)NCCc2ccccc2)C[C@H]1NS(=O)(=O)N(C)C`, the INHIBITION was 41.3%. `O=C(NCc1cn2c(n1)CN(Cc1cccnc1)CC2)C1CCC1` gave an INHIBITION of 26.3%. `Cc1cnc(N2CC[C@@H]3CN(Cc4ccncc4)CCO[C@@H]3C2)nc1` gave an INHIBITION of -15.3%. `CCC(C(=O)NC1CCCCC1)n1ccc2ncccc2c1=O` (stereo not drawn) was tested, and the INHIBITION was -4.12%. Compound `O=C(c1ccccn1)N1CCC(Oc2cccnc2)CC1` has an INHIBITION of -10.4%. In the case of `O=C(NC[C@]12COC[C@H]1CN(Cc1ccncc1)C2)c1ccco1`, the INHIBITION is reported as 18.2%. Work on `O=C(NS(=O)(=O)Cc1ccc(F)cc1)C1CCc2ccccc21` (stereo not drawn) yielded an INHIBITION of 11.7%. `Clc1cccc(Cl)c1CNCCOc1ccccn1` gave an INHIBITION of 60%. Work on `CN(C(=O)NCc1nccn1CCc1ccccc1)C1CCC1` yielded an INHIBITION of -4.63%. `CNS(=O)(=O)CCCN(C)Cc1cc(C)ccc1OC` gave an INHIBITION of 59.1%. `CC(C)C(=O)NC1COC2(CCN(Cc3cccnc3)CC2)C1` (stereo not drawn) showed an INHIBITION of 16.1%. In the case of `CNc1cc(C2CN(C(=O)c3cscn3)CCO2)nc(C)n1` (stereo not drawn), the INHIBITION is reported as 26.7%. With `CCn1ncc2c1CCCC2NCc1cccc2c1OCCO2` (stereo not drawn) the INHIBITION was 18.6%. `CN(C)[C@@H]1CCN(S(=O)(=O)c2cn(C)cn2)[C@H]1Cc1cccnc1` gave an INHIBITION of 33%. In the case of `CN1CC(=O)N(c2ccccc2)CC12CCN(Cc1nccs1)C2` (stereo not drawn), the INHIBITION is reported as -35.9%. With `c1ccc(-c2nnc3n2CCN(c2nc(C4CC4)ns2)C3)cc1` the INHIBITION was -57.3%. For `c1cc(CN2CCC(c3nnc4n3CCCCC4)CC2)c2nonc2c1`, the INHIBITION was 64.4%. With `Cc1nc(CN2CCCC(N(C)CCc3ccncc3)C2)no1` (stereo not drawn) the INHIBITION was 25.7%. For `CC(=O)NCC(=O)N1CCC2(CC1)CN(c1cccnc1)C(=O)CO2`, the INHIBITION was 17.1%. For `CN1CC2(CCN(C(=O)c3cc(-n4cccn4)ccc3Cl)CC2)OC1=O`, the INHIBITION was 14.5%. `CCC(C)[C@H](N)c1nnc(SCC(=O)Nc2ccc(Br)cc2)o1` (stereo partly drawn) was tested, and the INHIBITION was 41.1%. In the case of `c1cnc(N2CC[C@@H]3CN(Cc4ccncc4)CCO[C@@H]3C2)nc1`, the INHIBITION is reported as -33%. `NC(=O)N1CCC(NCc2cc(Br)ccc2Cl)CC1` gave an INHIBITION of 34.7%. `CN(C)S(=O)(=O)N1CCC(c2cccc(Cc3ccccc3Cl)n2)CC1` gave an INHIBITION of 96%. For `NCC1[C@H]2CN(Cc3ccccc3)C[C@@H]12` (stereo partly drawn), the INHIBITION was 5.73%. For `O=C(CCN1CCOCC1)NC1CCCN(CC2CCCCC2)C1` (stereo not drawn), the INHIBITION was 1.37%. `CSc1ccc(C(CNC(=O)C2CC2)N2CCc3sccc3C2)cc1` (stereo not drawn) was tested, and the INHIBITION was 19.7%. Work on `O=C(c1cnccn1)N1CC[C@H]2[C@H]1CCN2S(=O)(=O)C1CC1` yielded an INHIBITION of 71%. For `CCN1CC2(CC1=O)CN(C(=O)c1ccoc1)CCN(C(=O)N(C)C)C2` (stereo not drawn), the INHIBITION was 20.9%. `CNS(=O)(=O)c1ccc(CNC(=O)NCC2CCOC2)cc1` (stereo not drawn) showed an INHIBITION of 21.9%. Compound `Cc1cc(NC2CC3(CCN(Cc4csc(C)n4)C3)C2)ncn1` (stereo not drawn) has an INHIBITION of -31.1%. `CN(C(=O)c1ccc[nH]1)C1CC(=O)N(Cc2ccccc2)C1=O` (stereo not drawn) showed an INHIBITION of 15.2%. For `CCC(CNC(=O)Cc1cc(C)on1)Oc1cccc(F)c1` (stereo not drawn), the INHIBITION was 54.5%. `COc1ccc(CNC(=O)CCCc2nnc3ccc(OC)nn23)cc1` gave an INHIBITION of 8.99%. `Cc1ccccc1SC1CCN(C(=O)C2CNC(=O)N2)CC1` (stereo not drawn) gave an INHIBITION of 12.8%. Work on `CC(C)c1nnc(NC(=O)N(C)Cc2ccc(C(N)=O)cc2)s1` yielded an INHIBITION of 22.5%. `Cc1cccc(CN2CC3(CCN(C4CCOC4)CC3)OCC2=O)n1` (stereo not drawn) gave an INHIBITION of 5.56%. Work on `CN(CCc1ccccc1)c1cnn(CC2COCCO2)c(=O)c1` (stereo not drawn) yielded an INHIBITION of -42.8%. Work on `CC(C)C(=O)N1CCN(C(=O)N(C)C)CC2(CC(=O)N(C)C2)C1` (stereo not drawn) yielded an INHIBITION of 39.8%. For `CC(C)N1CCC(c2nccnc2Nc2cnccn2)CC1`, the INHIBITION was 23.9%. `N[C@H]1CN(S(=O)(=O)c2ccccc2)C[C@@H]1C1CC1` gave an INHIBITION of 58.3%. Work on `Cc1nc(CN2CCN(C(=O)CCc3cccnc3)CC2)no1` yielded an INHIBITION of 65.2%. With `COc1ccc(-c2nc(C3CCNCC3)cc3c2ncn3C)cc1` the INHIBITION was 53%. `CC(=O)NCC(=O)Nc1cc(C)n(-c2ccc(Cl)cc2Cl)n1` was tested, and the INHIBITION was 50%. For `CC(=O)N1CCCC1c1nc(N(C)C)ncc1-c1ccccc1` (stereo not drawn), the INHIBITION was 1.62%. `COCCCNC(=O)Nc1ccc(-n2cncn2)c(C(F)(F)F)c1` gave an INHIBITION of -37.55%. `OC1CCCN(Cc2ccnc(-c3cccnc3)n2)C1` (stereo not drawn) showed an INHIBITION of 19.6%. `CCCn1nccc1NC(=O)CN1CCCC1Cn1nc(C)nc1C` (stereo not drawn) gave an INHIBITION of -101%. Work on `CCN1CC(C(=O)N(C)Cc2cc3cc(F)ccc3[nH]2)CC1=O` (stereo not drawn) yielded an INHIBITION of -14.1%. Work on `Cc1cc(C)n(C2CCN(S(=O)(=O)N3CCC(C)CC3)CC2)n1` yielded an INHIBITION of 19.3%. For `CCCc1nc(CNC(=O)Cc2csc(C)n2)cs1`, the INHIBITION was 9.35%. `CN1CCC(c2cc(C(F)(F)F)n3ccnc3n2)CC1` gave an INHIBITION of 26.3%. In the case of `N#Cc1c(F)cccc1N1CCC(NS(=O)(=O)c2cccs2)CC1`, the INHIBITION is reported as 24%. `CCn1c(C)cc(C(=O)N2CCC(NC(=O)c3ccc(C)o3)CC2)c1C` showed an INHIBITION of 74%. `Cc1ncc(C(=O)NCCNC(=O)c2ccccc2)s1` gave an INHIBITION of 0.411%. `Cc1cc(C)n(CC(=O)N2CCCCC2CCN2CCCC2=O)c(=O)n1` (stereo not drawn) showed an INHIBITION of 44.2%. `Cc1cc(N2CCCC(N(C)C)C2)n2nccc2n1` (stereo not drawn) showed an INHIBITION of 55.4%.
